About 79,000 compounds went through this panel and 15% of them were active in at least one assay; those are over-represented in the sample as a whole. Unmarked numbers belong to inactive results. Active and inactive are the calls of the source. Rule as the data show it: active = growth inhibition above about 70%; inactive = the rest.

Experiment [1] is described as follows: NCI Yeast Anticancer Drug Screen. Data for the rad50 strain (AID 155).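 Also: 0% = growth of vehicle-only cultures of the same strain.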 Particulars: S. cerevisiae rad50 strain growth inhibition; at 50.0 µM; hits give high values. The method in brief:
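Vehicle-treated cultures provide the reference for the growth inhibition reported for compound-exposed, repair-deficient yeast.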

Experiment [2] in a line: NCI Yeast Anticancer Drug Screen. Data for the mec2-1 strain (AID 157). The settings on record: S. cerevisiae mec2-1 strain, at 50.0 µM, hits give high values. In a few lines:
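Test agents were screened against the mec2-1 yeast strain, with defined DNA repair or cell cycle alteration. Growth was scored as inhibition against vehicle-only controls.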

Experiment [3] in a line: NCI Yeast Anticancer Drug Screen. Data for the sgs1 mgt1 strain (AID 161).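 Also: 0% = growth of cultures given vehicle only.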 Particulars: S. cerevisiae sgs1 mgt1 strain, at 50.0 µM, hits give high values. The method in brief: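 Read-out: growth inhibition vs vehicle controls. Cells: mutant yeast strain deficient in DNA damage repair.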
Experiment [4] can be described thus: NCI Yeast Anticancer Drug Screen. Data for the cln2 rad14 strain (AID 165).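 Also: 0% = growth equal to vehicle treated cultures.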 The settings on record: S. cerevisiae cln2 rad14 strain, at 50.0 µM, hits give high values. The method in brief:
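Growth of compound-exposed yeast (cln2 rad14 genotype) measured and expressed as inhibition relative to vehicle.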

A short description of experiment [5]: NCI Yeast Anticancer Drug Screen. Data for the bub3 strain (AID 167). Particulars: S. cerevisiae bub3 mutant strain, at 50.0 µM, hits give high values. The method in brief: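 Mutant yeast screening strain plus compound; vehicle-treated cultures serve as the 0% inhibition reference.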
The nature of experiment [6]: NCI Yeast Anticancer Drug Screen. Data for the mlh1 rad18 strain (AID 175). The settings on record: S. cerevisiae mlh1 rad18 strain growth inhibition; at 50.0 µM; hits give high values. The method in brief:
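In this whole-cell yeast screen, a strain with altered DNA damage repair is challenged with compound, and its growth is measured against matched vehicle-treated controls.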

On to `COc1ccc(C2=NN(C(C)=O)C(c3cc(OC)c(OC)cc3N)S2)cc1OC` (stereo not given) (tested in a mixture with another compound), for which the growth inhibition was 16.2% in experiment [1]; 17.1% in experiment [2]; 32.1% in experiment [3]; 19.6% in experiment [4]; 12.9% in experiment [5]; 30.1% in experiment [6].

On to `O=C(NC1CCC(CC2CCC(NC(=O)C34CC5CC(CC(C5)C3)C4)CC2)CC1)C12CC3CC(CC(C3)C1)C2` (stereo not given), for which the growth inhibition is -13% in experiment [1]; 7.6% in experiment [2]; 19.3% in experiment [3]; -6.25% in experiment [4]; -1.85% in experiment [5]; 4.35% in experiment [6].

In the case of `CN(C)COC(=S)SCC(=O)O`, the growth inhibition was 8.4% in experiment [1]; -0.85% in experiment [2]; 2.6% in experiment [3]; -26.6% in experiment [4]; -3.05% in experiment [5]; -1.9% in experiment [6].

As to `CN(C)CCCn1c(=O)nc2n(-c3ccccc3)c3ccccc3nc-2c1=O`, the growth inhibition in experiment [1] is 9.3%; in experiment [2] it was 4.5%; in experiment [3] it was -10.4%; in experiment [4], 8.75%; in experiment [5], 2.35%; in experiment [6] it was -44.5%.

Regarding `COC(=O)C(=O)c1c(C(=O)OC)nc2nnc(N)n2c1-c1ccc(OC)cc1`, the growth inhibition in experiment [1] was -13.4%; in experiment [2], 0.6%; in experiment [3], -0.5%; in experiment [4], -26.5%; in experiment [5] it was 8.2%; in experiment [6] it was -14.9%.

As to `CCCN(CCC)CCc1cc(C(C)=O)n(S(=O)(=O)c2ccc(C)cc2)c1`, the growth inhibition in experiment [1] is -10.2%; in experiment [2], -17.8%; in experiment [3], 0.3%; in experiment [4] it was 19.6%; in experiment [5], -7.35%; in experiment [6], 21.4%.

As to `Cc1[nH]c2cc([N+](=O)[O-])ccc2c1C`, the growth inhibition in experiment [1] is 0.45%; in experiment [2], -35.2%; in experiment [3], -10.1%; in experiment [4], 21.8%; in experiment [5], 1.3%; in experiment [6], -0.5%.

With `CC1(C)OC2COC(c3[nH]nc4c(=O)[nH]c(=O)[nH]c34)C2O1` (stereo not given), the growth inhibition in experiment [1] is 1.1%; in experiment [2], -5.65%; in experiment [3] it was -26.9%; in experiment [4] it was -20.8%; in experiment [5], -64.3%; in experiment [6], -5%.

As to `O=C1C2C(C(=O)N1c1cccc3ccccc13)C1(Cl)C(Cl)=C(Cl)C2(Cl)C1(Cl)Cl` (stereo not given), the growth inhibition in experiment [1] was 91% (active); in experiment [2], 93.7% (active); in experiment [3], 94.6% (active); in experiment [4], 91.5% (active); in experiment [5], 89.3% (active); in experiment [6], 94.5% (active).

Regarding `c1ccc(CCNCc2ccc(CNCCc3ccccc3)cc2)cc1`, the growth inhibition in experiment [1] is -5.75%; in experiment [2], -23.9%; in experiment [3] it was -12.2%; in experiment [4], 5.05%; in experiment [5], -0.25%; in experiment [6], 3.45%.

Consider `CC(=O)C(=Cc1ccc(Cl)c(Cl)c1)C(C)=O`, for which the growth inhibition in experiment [1] was 99.5% (active); in experiment [2], 99.7% (active); in experiment [3], 99.7% (active); in experiment [4] it was 99.6% (active); in experiment [5], 99.5% (active); in experiment [6], 99.5% (active).

For `O=C(NCc1cccnc1)Nc1cccc2c(NC(=O)NCc3cccnc3)cccc12`, the growth inhibition in experiment [1] is -17.1%; in experiment [2] it was -6.3%; in experiment [3] it was 5.8%; in experiment [4] it was 14.5%; in experiment [5] it was -0.05%; in experiment [6], 13.9%.

As to `CC(=O)c1ccc(N2C(=O)C3c4[nH]c5ccccc5c4C4CCC(C(C)(C)C)CC4C3C2=O)cc1` (stereo not given), the growth inhibition in experiment [1] is 42.8%; in experiment [2], -2.7%; in experiment [3], 0.5%; in experiment [4] it was 63%; in experiment [5], 16%; in experiment [6], 18.4%.

Regarding `S=C(N/N=C/c1cccc2ccccc12)Nc1c(Cl)cccc1Cl`, the growth inhibition in experiment [1] is 67.4%; in experiment [2], 83.6% (active); in experiment [3] it was 94.2% (active); in experiment [4], 55.6%; in experiment [5], 44.6%; in experiment [6], 66.2%.

In the case of `C1CCCN(/N=N/N2CCCCCC2)CC1`, the growth inhibition in experiment [1] was -1.5%; in experiment [2], 0.4%; in experiment [3] it was -1.7%; in experiment [4], -19.1%; in experiment [5], 10.8%; in experiment [6] it was 6.65%.

As for `COc1ccc(/C(=N\N=C(N)N)C(c2ccc(OC)cc2)C2OC(=O)c3ccccc32)cc1` (stereo not given), the growth inhibition in experiment [1] was -12.2%; in experiment [2], -4.85%; in experiment [3], -4.65%; in experiment [4] it was -64.8%; in experiment [5], 16%; in experiment [6], -18.7%.

In the case of `COc1cc([N+](=O)[O-])c(S(=O)(=O)O)cc1-n1nc(-c2ccccc2)n[n+]1-c1cc(S(=O)(=O)[O-])c([N+](=O)[O-])cc1OC`, the growth inhibition in experiment [1] is -5.65%; in experiment [2], 4.15%; in experiment [3], -13.3%; in experiment [4], -22.7%; in experiment [5] it was -20.4%; in experiment [6], 16.2%.

For the compound `CCCCCC(/C=C/c1ncccc1OCCCCCC(=O)O)=N\NC1=NCCN1`, the growth inhibition is 16.8% in experiment [1]; -17.6% in experiment [2]; -13.6% in experiment [3]; -25.4% in experiment [4]; -44.6% in experiment [5]; 11.7% in experiment [6].

On to `COc1ccc(C(CC(=O)O)c2ccc(OC)c(OC)c2)c(OC)c1` (stereo not given), for which the growth inhibition in experiment [1] was 3.4%; in experiment [2], -1.25%; in experiment [3], -6.65%; in experiment [4], -59.9%; in experiment [5], -1.6%; in experiment [6], 5.15%.

As to `CCOC(O)(NC(=O)C(C(F)(F)F)C(F)(F)F)C(F)(F)F` (stereo not given), the growth inhibition is 6.05% in experiment [1]; -18.1% in experiment [2]; -33.4% in experiment [3]; -9.45% in experiment [4]; -12.4% in experiment [5]; -26.9% in experiment [6].
